The list is not random: actives were taken first. Their share in the collection is about 0.69%.
Vif-A3G inh: blocks the Vif interaction with human APOBEC3G; HeLa A3G-eYFP + Vif (tagged APOBEC3G with the HIV-1 protein that degrades it), YFP fluorescence, overnight; AID 602310; Potency, µM (doses to about 46.1 µM), hits mostly inhibitors; 410,000 compounds, 0.076% hits; note: nearly all actives have a fitted effect of over 60% in size
Target sequence (Q9HC16 whole entry, looked up): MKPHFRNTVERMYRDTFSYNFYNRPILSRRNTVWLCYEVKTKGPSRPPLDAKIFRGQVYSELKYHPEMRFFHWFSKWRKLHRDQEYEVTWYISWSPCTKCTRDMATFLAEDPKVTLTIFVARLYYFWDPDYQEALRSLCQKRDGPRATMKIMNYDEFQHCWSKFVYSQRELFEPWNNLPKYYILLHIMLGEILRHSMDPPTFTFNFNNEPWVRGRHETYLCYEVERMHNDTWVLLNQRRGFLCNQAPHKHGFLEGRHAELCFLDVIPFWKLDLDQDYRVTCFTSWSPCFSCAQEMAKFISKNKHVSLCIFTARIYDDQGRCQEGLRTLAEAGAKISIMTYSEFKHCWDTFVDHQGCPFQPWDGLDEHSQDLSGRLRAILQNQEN
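HeLa cells stably expressing Vif and C-terminally eYFP-tagged A3G, seeded overnight at 37 deg C, then exposed to compound by pintool overnight at 37 deg C. Rise in yellow fluorescence (Ex 488/Em 500-530, Acumen) marks blocked Vif-driven A3G degradation.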
Glioma ERSR ind: inducers of ER stress response in human glioma cells; Potency, µM, hits mostly activators; U87-MG GRP78 promoter luciferase reporter, 16 h; 420,000 compounds, 0.02% hits; note: series mostly up to about 76 µM; nearly all actives have a fitted effect of over 35% in size
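Stably transfected U87-MG glioma cells carrying a GRP78-based luciferase sensor; 16 h compound incubation. Luminescence end-point read 10 min after Bright-Glo addition at room temperature.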
Abeta rescue: A-beta toxicity reversal in yeast | yeast expressing A-beta42, growth rescue, OD600, 48 h; response scale: 0% DMSO, 100% iron-clioquinol control | Potency, µM (top dose mostly 46.1 µM), most hits filed as activators | 410,000 compounds, 0.063% hits; note: nearly all actives have a fitted effect of over 55% in size
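Growth rescue measured by 600 nm absorbance after 48 h yeast culture at 30 C with compound. Values normalized between DMSO and an equimolar ferric chloride plus clioquinol control.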
PINK1 modulator: modulators of PINK1 expression | 410,000 compounds, 0.2% hits | Potency, µM (series often up to 76.6 µM), usual class: activators | PINK1 immunofluorescence, high-content cytometry, 24 h | AID 624263; active = well fitted activation curve with a large enough effect; inconclusive = small, poorly fitted or top-dose-only effect; cell line not stated here; note: nearly all actives have a fitted effect of over 65% in size
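Cells are seeded, rested 12 hours, then given compound at five concentrations or DMSO for 24 hours. After fixation, blocking and antibody staining, PINK1 amount and mitochondrial localization are scored; CCCP serves as control.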
Vif-A3F inh: inhibitors of Vif-A3F interaction | HeLa A3F-eYFP + Vif (tagged APOBEC3F with the HIV-1 protein that degrades it), YFP fluorescence increase | Potency, µM (doses to about 46.1 µM) | 390,000 compounds, 0.2% hits; note: nearly all actives have a fitted effect of over 65% in size
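HeLa cells stably expressing Vif plus C-terminally eYFP-tagged A3F were seeded, incubated overnight at 37 deg C, dosed with compound, incubated overnight again at 37 deg C. Yellow fluorescence (Ex 488/Em 500-530) reported blocked Vif-mediated A3F-eYFP degradation.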
FUS yeast rescue: suppressors of FUS proteinopathy in yeast; S. cerevisiae FUS-expressing, growth rescue, OD600, 24 h; AID 1347120; Potency, µM (series often up to 76.6 µM), actives largely listed as activators; 390,000 compounds, 0.24% hits; note: nearly all actives have a fitted effect of over 55% in size
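Absorbance at 600 nm, taken 24hr after compound addition, measured rescue of FUS-yeast growth at 30C. Induction used 2% galactose with seeding at OD 0.005. Controls: CP55940 from 92uM final, DMSO only.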
A number is an active result; . = inactive; ? = inconclusive; / = no result shown. Unless noted, calls come from the whole dose curve; as a rule, active = well fitted curve in the direction sought with a large enough effect; inconclusive = small, poorly fitted or top-dose-only effect, or another doubt; inactive = no such curve, though single readings can be large; an effect the other way counts as inactive or inconclusive.

SMILES | Vif-A3G inh | Glioma ERSR ind | Abeta rescue | PINK1 modulator | Vif-A3F inh | FUS yeast rescue
CCc1nnc(NC(=O)[C@@H](NC(=O)c2ccc(C(C)(C)C)cc2)C(C)C)s1 | . | . | . | . | . | 28.2µM
CCCCCCCCCc1nc2sc3c(c2c(=O)n1NC(=O)c1ccc([N+](=O)[O-])cc1)CC(C)(C)OC3 | . | . | . | 13µM | ? | .
O=C(Cc1ccc([N+](=O)[O-])cc1)N/N=C/c1ccc([N+](=O)[O-])o1 | . | . | . | 35.5µM | . | .
O=C1CN(C(=O)COc2ccc(Cl)cc2Cl)C(c2ccc(F)cc2)c2cc(F)ccc2N1 (stereo not given) | . | . | . | . | . | ?
Cc1occc1C(=O)N/N=C/C1=C(N2CCOCC2)C(=C\c2ccc(Cl)cc2Cl)/CC1 | . | . | . | 32µM | . | .
COc1ccc(S(=O)(=O)Nc2cccc3c2O[C@H](CN(C)S(=O)(=O)c2ccccc2)[C@@H](C)CN([C@H](C)CO)C3=O)cc1 | . | . | . | . | . | 16µM
COC(=O)c1cc(CNC(=O)c2ccccc2OC)cc(NC(=O)c2ccccc2F)c1 | / | . | / | . | / | /
CCN1C(=O)[C@H]2[C@@H](c3ccc(-c4ccc(Cl)c(Cl)c4)c(OC)c3)N[C@@](C)(C(=O)OC)[C@H]2C1=O | . | . | . | . | . | .
O=C(N/N=C/c1c[nH]c2ccccc12)c1cccc(Cl)c1 | . | . | . | . | . | .
CC(C)Oc1ccc(C(=O)NCC2Cc3cc(Cl)cc(-c4ncccn4)c3O2)cc1 (stereo not given) | / | . | / | . | / | /
O=C(Nc1ccc(Cl)c(Cl)c1)Nc1nnc(CSc2ccccc2)s1 | . | . | . | 10µM | . | .
O=C1c2ccccc2C(=O)c2c(/C=C/N3CCCCC3)ccnc21 | ? | . | . | . | 22µM | /
COc1ccc(N2CCN(C(=O)c3cc(NC(C)=O)c4c(c3)ncn4CCc3ccccn3)CC2)cc1 | / | . | / | . | / | /
CCn1nc(C)cc1C(=O)NCCN1Cc2ccccc2OC(c2ccccc2F)C1 (stereo not given) | / | . | / | . | / | /
CCC1(C2CCN(C(=O)c3csc(C(C)=O)c3)CC2)NC(=O)N(CCc2scnc2C)C1=O (stereo not given) | / | . | / | . | / | /
COc1ccc(NC(=O)Nc2cccc3c2O[C@H](CN(C)S(=O)(=O)c2ccc(F)cc2)[C@@H](C)CN([C@H](C)CO)C3=O)cc1 | . | . | . | . | . | .
Cc1nn(-c2ccccc2)c(N2CCCC2)c1/C=N/NC(=O)c1cc2ccccc2cc1O | . | . | . | 16µM | . | .
C=CCC[C@@H](Cc1ccc(F)cc1)C(=O)OC[C@H](Cc1c[nH]c2ccccc12)NC(=O)[C@H](CC=C)CC(=O)N(CCO)Cc1ccccc1 | . | . | . | . | . | ?
O=C(c1cccnc1)C1CCCN(Cc2ccc3c(c2)CN(C(=O)c2ccc4[nH]ccc4c2)CCO3)C1 (stereo not given) | / | . | / | . | / | /
COc1cc(=O)n2c(c1C(=O)NCc1ccc3c(c1)OCO3)CCN(C(=O)c1ccc(C)cc1)CC2 | / | . | / | . | / | /
O=[N+]([O-])c1ccc(N/N=C\c2cccn2-c2ccccc2)nc1 | 11µM | . | . | . | ? | .
CC1CN(CCC(=O)N2CCCC(C(=O)c3nccn3C)C2)Cc2cc(Cl)ccc2O1 (stereo not given) | / | . | / | . | / | /
CC(C)(C)OC(=O)C[C@@H]1C/C=C\C[C@@H](CC(=O)N(CCO)Cc2ccccc2)C(=O)N[C@H](Cc2c[nH]c3ccccc23)COC1=O | . | . | . | . | . | ?
Cc1ccc2[nH]cc(C(O)c3c[nH]c4ccc(C)cc34)c2c1 | . | . | / | / | / | /
C=CC[C@H](CC(=O)N[C@H](CO)Cc1ccccc1)C(=O)N[C@H](COC(=O)[C@@H](CC=C)CC(=O)OC(C)(C)C)Cc1c[nH]c2ccccc12 | . | . | . | . | . | 17.8µM
SMILES | Vif-A3G inh | Glioma ERSR ind | Abeta rescue | PINK1 modulator | Vif-A3F inh | FUS yeast rescue
CC(=O)NC(CCC(N)=O)C(=O)O (stereo not given) | / | . | / | / | / | /
COc1cc(C(C(=O)NC2CCCCC2)N(Cc2cccs2)C(=O)Cc2c[nH]c3ccccc23)cc(OC)c1OC (stereo not given) | . | . | . | . | . | .
C=CC[C@@H](CC(=O)N[C@@H](CO)Cc1ccccc1)C(=O)N[C@@H](C)COC(=O)[C@@H](CC=C)Cc1ccc(F)cc1 | . | . | . | . | . | 17.8µM
O=C1CN(C(=O)COc2ccc(Cl)cc2Cl)C(c2ccccc2)c2cc(F)ccc2N1 (stereo not given) | . | . | . | . | . | 32µM
COc1cc(C)c(CN2CCC3(CCC(CNC(=O)c4ccnn4C)O3)CC2)cc1C (stereo not given) | / | . | / | . | / | /
COc1ccc(N2C(=O)N3[C@H](c4ccc(Cl)cc4)[C@@H]4C(=O)N(C5CCCCC5)C(=O)[C@@H]4[C@]3(C)C2=O)cc1 | . | . | . | . | . | 28µM
O=C(CCS(=O)(=O)c1cc(Br)cc2c1N(C(=O)C1CC1)CC2)NCc1ccc(Cl)cc1 | . | . | . | . | . | 28µM
CC1Cc2cc(S(=O)(=O)N3CCCCC3C)ccc2N1C(=O)C1CCC1 (stereo not given) | . | . | / | . | . | .
CC(C)(C)c1nnc(N/N=C/c2ccccc2O)n(N)c1=O | . | . | 11µM | . | . | .
COc1ccc(C#Cc2ccc3c(c2)O[C@H](CN(C)S(=O)(=O)c2ccccc2F)[C@H](C)CN([C@H](C)CO)S3(=O)=O)cc1 | . | . | . | . | / | 28µM
CC(C)(C)OC(=O)N1CCC(c2c(C(=O)NCc3cccs3)cnn2-c2cccc(F)c2)CC1 | . | . | . | . | . | .
CC(C)OC(=O)c1cc(C(=O)OC(C)C)cc([N+](=O)[O-])c1 | / | . | / | / | / | /
CCc1ccc(Nc2cc(=O)n(C3CCCCC3)c(=O)[nH]2)cc1 | . | . | . | 28µM | . | .
COCC(=O)Nc1cc(C(=O)N2CCN(c3ccccc3)CC2C)c2c(c1)nc(-c1ccncc1)n2C (stereo not given) | / | . | / | . | / | /
N#CC(c1ccccc1)c1ccc2c(C(F)(F)F)cc(C(F)(F)F)nc2n1 (stereo not given) | . | . | . | ? | . | .
C[C@@H](c1ccccc1)N1C[C@@H](COCc2ccccc2)Oc2cc(N3CCC[C@H]3C(N)=O)ccc2S1(=O)=O | / | / | . | . | / | 22µM
COc1cc(OC)c(OC)cc1CN1CCCC(c2nc(C)ncc2-c2ccc(F)cc2)C1 (stereo not given) | / | . | / | . | / | /
CCNC(=O)c1cc2c(c(-c3cccc(-c4ccccc4F)c3)n1)[C@@H](CCO)N(C(=O)CC1CC1)C2 | / | / | . | . | / | 18µM
Cc1cccc(NC(=O)C(C)OC(=O)c2ccccc2NS(=O)(=O)c2cc(C)c(C)c([N+](=O)[O-])c2)c1 (stereo not given) | . | . | . | 20µM | . | /
CCn1c(-c2ccccc2F)nc2cc(C(=O)NC(c3ccccn3)C(F)(F)F)cc(NC(C)=O)c21 (stereo not given) | / | . | / | . | / | /
CCN1/C(=C/C=C2/SC(=Nc3cccc4ncccc34)N(C)C2=O)Sc2ccccc21 | . | . | . | . | 3.5µM | .
Cc1sc(-n2c(C)cc(/C=C3\SC(=S)NC3=O)c2C)c(C#N)c1C | . | ? | . | . | ? | 16µM
O=C(Nc1cc(C(F)(F)F)ccc1-n1cncn1)c1ccc([N+](=O)[O-])o1 | ? | ? | . | . | 13µM | .
CC(C)(C)n1ncc2c(=O)n(Cc3ccc(Cl)cc3C(F)(F)F)cnc21 | . | . | / | / | / | /
Cc1ccc2nc(-c3ccccc3C)c(CN(CC3CCCO3)C(=O)c3cccs3)cc2c1 (stereo not given) | / | . | / | . | / | /
